INS-1E GSIS act: GLuc luminescence reporter in INS-1E cells, primary screen for activators of glucose-dependent secretion of insulin; INS-1E GLuc reporter insulin secretion, 2-3 h; activation, % at 16.6 µM; 370,000 compounds, 0.61% hits;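 active means lowest replicate activation of at least 40%, so every replicate reaches that level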
AF4-AF9 inh: inhibitors of human MLL-AF4/AF9 interaction; P42568; AlphaScreen, biotin-AF4 peptide binding to FLAG-AF9; inhibition, % at 10 µM; 350,000 compounds, 0.47% hits;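 active means every replicate reaching a set inhibition limit, whatever the replicate mean, cut at about 25% in these data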
NSD2 inh: blocks human histone methyltransferase NSD2; O96028; NSD2 peptide methylation, AlphaScreen, 120 min; inhibition, % at 12.5 µM; 310,000 compounds, 0.54% hits; AID 743445; in the data active means inhibition above about 50%
Env fusion inh: HIV envelope-mediated fusion inhibition; HeLa-JRFL Env/CEM21 cell fusion, luciferase; inhibition, % at 12.3 µM; 360,000 compounds, 1.1% hits; AID 651610;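 active means mean replicate inhibition score of at least 50 and every replicate individually at or above 50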
PGC1a acetyl inh: modulators of PGC1a acetylation. 350,000 compounds, 0.17% hits. AID 651687. inhibition, % at 15.6 µM. U2OS PGC1a acetylation, AlphaScreen anti-acetyl-lysine; with virally co-expressed GCN5 acetyltransferase;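 active means every replicate shows inhibition of at least 40%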
A number is an active result; i = inactive; ? = inconclusive; nt = not tested or not shown; [ ] = remark or other dose. An excerpt weighted towards active compounds, which were near 2.1% of everything screened.

SMILES	INS-1E GSIS act	AF4-AF9 inh	NSD2 inh	Env fusion inh	PGC1a acetyl inh
C[C@@H]1CN([C@@H](C)CO)C(=O)c2c(c3ccccc3n2C)-c2ccccc2CO[C@H]1CN(C)Cc1ccc2c(c1)OCCN2C	i	39	nt	nt	i
Cc1noc(C)c1S(=O)(=O)N(C)C[C@H]1Oc2ccc(NC(=O)NC(C)C)cc2CC(=O)N([C@H](C)CO)C[C@H]1C	i	i	nt	i	i
Nc1nc(F)nc2c1ncn2[C@@H]1O[C@H](CO)[C@@H](O)[C@@H]1O	i	i	nt	62	i
Cc1ccc(-n2c(O)c(C=NC3CCS(=O)(=O)C3)c3ccccc3c2=O)cc1 (stereo not given)	i	nt	i	i	i
CC[C@@]12C(=O)N(c3cccc(F)c3)C(=O)N1[C@H](c1ccc(Cl)cc1)[C@@H]1C(=O)N(C3CCCCC3)C(=O)[C@@H]12	i	i	nt	95	nt
CCOc1ncccc1C(=O)NCCc1ccc(S(N)(=O)=O)cc1	i	i	i	i	i
CCNC(=O)C[C@@H]1CC[C@H]2[C@H](COc3ccc(NC(=O)c4cscn4)cc3C(=O)N2C)O1	i	i	nt	i	i
COc1ccc(N2CCN(C(=O)C3CCN(C(=O)c4ccc([N+](=O)[O-])cc4)CC3)CC2)cc1	i	i	i	i	nt
C[n+]1cc2c3c(ccc2c2ccc4cc5c(cc4c21)OCO5)OCO3	nt	i	nt	110	nt
Cc1ccc(CNc2nc(C)nc3sc4c(c23)CCC4)cc1	i	nt	i	74	i
CC1Oc2ccccc2N(Cc2cccc(F)c2)C1=O (stereo not given)	43	i	i	i	i
O=C(Nc1ccc(Cl)cc1C(F)(F)F)c1ccccc1Cl	i	i	i	i	nt
COCCn1c(SCC(=O)Nc2ccc(Cl)c(S(=O)(=O)N(C)C)c2)nc2ccccc21	nt	nt	i	60.2	i
CC1(Cc2cc(Cl)ccc2C(F)(F)F)C(=O)Nc2ccc(S(=O)(=O)NC3CCCCC3)cc21 (stereo not given)	nt	i	i	i	i
COc1ccc(N2CC(C(=O)OCC(=O)Nc3cc(C)on3)CC2=O)cc1 (stereo not given)	i	i	i	i	i
Cc1ccc(-c2ccccc2C2=CC(=O)CC(C)(C)C2=O)cc1	i	i	nt	nt	i
Clc1ccc(/C=N/NC2=Nc3cccc4cccc2c34)cc1	98	nt	i	i	nt
CCOC(=O)/C(C#N)=C/c1c(N2CCCCCC2)nc2ccccn2c1=O	i	i	i	i	i
COc1cc2c(cc1OC)C(Nc1ccccc1)=NC(C)(C)C2	57	i	i	i	i
COc1ccc(C(=O)Nc2ccc(C(=O)N3CCCCC3C)cc2)c(OC)c1OC (stereo not given)	i	i	i	i	i
CC(C)C[C@@]12C(=O)N(c3cccc(F)c3)C(=O)N1[C@H](c1ccc(Br)cc1)[C@@H]1C(=O)N(C(C)(C)C)C(=O)[C@@H]12	i	nt	nt	68.9	i
CCc1nnc(N/N=C/c2ccc(-c3ccc([N+](=O)[O-])cc3)o2)n1N	i	i	i	i	i
C=CCSc1nc2c(c(=O)[nH]c(=O)n2C)n1CC	i	nt	i	nt	i
O=C(CN1C(=O)/C(=C2\SC(=S)N(C3CCS(=O)(=O)C3)C2=O)c2ccccc21)Nc1ccc(F)cc1 (stereo not given)	nt	i	i	i	i
Cc1ccn2c(NC3CCCCC3)c(-c3cccc(-c4cccc(Cl)c4)c3)nc2c1	i	i	nt	69.6	i
SMILES	INS-1E GSIS act	AF4-AF9 inh	NSD2 inh	Env fusion inh	PGC1a acetyl inh
CCOc1ccc(-n2nnnc2SCC(=O)Nc2ccc(NC(C)=O)cc2)cc1	nt	i	i	i	i
C[C@@H]1CN([C@H](C)CO)S(=O)(=O)c2ccc(-c3ccccc3)cc2O[C@@H]1CN(C)Cc1cccc(F)c1	i	i	nt	i	i
COCC#Cc1cnc2c(c1)C(=O)N([C@H](C)CO)C[C@@H](C)[C@@H](CN(C)S(=O)(=O)c1cccc(OC)c1)O2	i	i	nt	i	i
CCCOc1ccc(/C=N/Nc2cc(N3CCOCC3)ncn2)c(O)c1	i	?	i	67	nt
COc1ccc2[nH]c3c(NCCCN4CCCC4=O)ncnc3c2c1	48	nt	nt	i	i
OC(c1ccccc1)(c1nc(-c2cccc(C(F)(F)F)c2)cs1)C(F)(F)F (stereo not given)	106	i	i	i	i
CCCc1sc(N/N=C/c2ccccn2)nc1-c1ccc(F)cc1	nt	nt	nt	nt	i
Nc1cc2ccncc2c2ccccc12	i	i	i	62.1	?
Cc1ccc2nc(NC(=O)CSc3nc(=O)n(CCN(C)C)c4c3CCCC4)sc2c1	375.8	i	i	i	i
CC(C)c1nc(SCC(=O)N2CCN(c3ccccc3)CC2)c2c(=O)n(C)c(=O)n(C)c2n1	i	i	nt	i	i
CCOC(=O)[C@H]1[C@H]2COc3ccccc3[C@@H]2N2C(=O)c3c(C)cc(C)cc3NC(=O)[C@@]12C	i	i	nt	89.2	i
O=C(Nc1nc(-c2cc3ccccc3o2)cs1)c1ccc(S(=O)(=O)N2CCCC2)cc1	i	i	i	57	i
Cc1c(-c2ccc(Cl)cc2)oc(=O)c2c(N)n(-c3ccccc3)nc12	nt	nt	i	i	i
CC1=Nc2cccc([N+](=O)[O-])c2NC(=O)C1	i	i	i	i	nt
CC(=O)Nc1cccc(-c2ccnc3c2CC(C)(C(=O)Nc2ccc(F)c(Cl)c2)O3)c1 (stereo not given)	i	i	i	i	i
Cn1c(NCCCN2CCOCC2)nc2c1c(=O)n(Cc1ccc(Cl)cc1Cl)c(=O)n2C	nt	nt	i	63	i
C[C@@H]1CN([C@H](C)CO)C(=O)c2ccccc2-c2ccccc2CO[C@@H]1CN(C)Cc1cccc(C(F)(F)F)c1	i	i	nt	nt	i
COc1ccc(Cn2c(SCc3ccc(C)cc3)nc3cc(OC)c(OC)cc3c2=N)cc1Cl	nt	nt	nt	122	nt
C[C@H]1CN([C@@H](C)CO)S(=O)(=O)c2ccc(-c3cccc(F)c3)cc2O[C@H]1CN(C)S(=O)(=O)c1ccccc1	i	i	nt	90[16.7 µM]	i
COc1cc(OCC(=O)NC(C)C)cc2c1C(=O)O[C@@H](C)CCCC(=O)CCCCC2	i	i	i	73	i
CC1CN(S(=O)(=O)c2cc(C(=O)NCCC3=CCCCC3)ccc2Cl)CC(C)O1 (stereo not given)	i	i	i	68	nt
C=CCN=C1CC(C)(C)C(C(=O)OC)C(O)=C1C(=O)CCC (stereo not given)	72.5	i	i	i	i
CCc1ccc(C2c3[nH]c4ccccc4c3CCN2C(=O)CN2CCN(CC)CC2)cc1 (stereo not given)	i	31	nt	i	nt
O=c1cnnc(N/N=C/c2ccc3c(c2)OCO3)[nH]1	i	i	i	55	i
CCc1nc(N2CCCCC2)c2oc3ccccc3c2n1	nt	nt	i	69	i
O=c1ccc(-c2ccc(S(=O)(=O)Nc3cccc([N+](=O)[O-])c3)s2)n[nH]1	77	i	i	i	i

Bioassay records as filed in PubChem.
